For 112 compounds, z-score results are on record in PubChem BioAssay AID488969 (Vanderbilt High Throughput Screening Facility, 2010).

Each structure is given as a SMILES string. In all, about 110,000 compounds were measured (“z-score”: median about -0.1, highest 2% from about 2 on). The sample as a whole holds a higher share of the highest values than the screen did. The source made the active and inactive calls.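 Rule for the calls: active = z-score in the third read window above 3 or below -3; inactive = the rest.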

In the assay the target is Metabotropic glutamate receptor 8 (Rattus norvegicus) (UniProt P70579). Nature of the assay: rat mGluR8 modulators via GIRK flux, primary screen, cell-based, thallium flux, HTS (AID 488969). The settings on record: HEK293 rat mGluR8, GIRK (G protein-gated inwardly rectifying potassium channel) thallium flux, FluoZin2; at 10 µM; stronger effect = higher value; submaximal glutamate (EC20) added with thallium.
Metabotropic glutamate receptor 8 (Rattus norvegicus), sequence (P70579 whole entry, looked up): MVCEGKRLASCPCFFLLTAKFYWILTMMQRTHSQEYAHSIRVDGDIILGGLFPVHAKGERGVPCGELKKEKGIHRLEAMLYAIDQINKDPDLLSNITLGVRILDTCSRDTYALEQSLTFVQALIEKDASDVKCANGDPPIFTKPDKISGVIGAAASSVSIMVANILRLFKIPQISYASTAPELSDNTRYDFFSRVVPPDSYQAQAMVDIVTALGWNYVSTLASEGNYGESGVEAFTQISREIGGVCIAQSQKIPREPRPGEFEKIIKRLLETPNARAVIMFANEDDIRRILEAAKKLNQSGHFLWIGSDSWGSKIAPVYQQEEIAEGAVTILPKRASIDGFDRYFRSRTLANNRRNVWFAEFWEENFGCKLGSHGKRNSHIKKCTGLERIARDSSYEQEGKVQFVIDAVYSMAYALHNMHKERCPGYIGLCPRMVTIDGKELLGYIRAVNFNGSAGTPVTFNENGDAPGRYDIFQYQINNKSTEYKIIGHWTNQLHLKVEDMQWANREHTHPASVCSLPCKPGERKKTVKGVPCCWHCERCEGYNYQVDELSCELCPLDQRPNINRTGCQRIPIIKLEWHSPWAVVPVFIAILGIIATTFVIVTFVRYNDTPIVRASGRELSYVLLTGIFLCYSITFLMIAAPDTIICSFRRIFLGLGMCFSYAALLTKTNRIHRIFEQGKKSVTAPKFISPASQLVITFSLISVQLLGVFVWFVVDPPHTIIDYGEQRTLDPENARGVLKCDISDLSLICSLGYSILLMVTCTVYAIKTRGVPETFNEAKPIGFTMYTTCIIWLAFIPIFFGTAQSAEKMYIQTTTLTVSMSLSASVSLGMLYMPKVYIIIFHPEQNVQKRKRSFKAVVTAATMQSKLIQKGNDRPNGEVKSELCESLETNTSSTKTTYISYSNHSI
Compound `CCCN(CCC)C(=S)NC(=O)c1ccc(-c2ccccc2)cc1` gave a z-score of -0.959.
The result for `CC(=O)c1cc(OC(=O)N2CCOCC2)ccc1OC(=O)N1CCOCC1` reads -0.376.
The result for `Cc1cc(C)cc(-n2c(SCC(=O)Nc3cccc(S(=O)(=O)NC4=NCCCCC4)c3)nc3ccccc3c2=O)c1` reads -0.139.
In the case of `CCSc1nc2[nH]ncc2c(=O)[nH]1`, the z-score was -0.145.
Regarding `N=C1/C(=C/c2cccs2)C(=O)N=C2SN=C(SCc3ccccc3)N12`, the z-score is 9.53 (active).
The result for `CCc1ccc(/C=C/C(=O)c2cc(Br)ccc(=O)c2O)cc1` reads 2.17.
The result for `CC(C)COP(=O)(OCC(C)C)C(O)c1ccc(F)cc1` (configuration not stated) reads 0.263; that for `O=[N+]([O-])c1ccc(NC(=S)NCCc2ccc(Cl)cc2)cc1`, 0.129; that for `COC(=O)c1cc2nc(-c3ccccc3)cc(C)n2n1`, 0.0407.
Take `CCN(CC)C(=O)COc1cc(C)cc2oc(=O)cc(-c3ccccc3)c12`: the z-score was -0.189.
Compound `C=CCn1c(=N)c(C(=O)OCC)cc2c(=O)n3cccc(C)c3nc21` showed a z-score of -0.017.
The result for `O=c1[nH]c(-c2cccnc2)nc2ccccc12` reads -0.073; that for `S=c1[nH]nc(-c2cccnc2)n1C1CCCCC1`, 0.738.
The figure for `COc1ccc(-n2c(=S)[nH]c3ccccc32)cc1` is 1.9; for `COc1ccccc1C(=O)NNC(=S)NC(=O)c1ccco1` it is 1.4; for `COc1ccc(Nc2nc(N3CCCCC3)nc3ccccc23)c(OC)c1` it is 2.6.
The compound `O=C(c1ccccc1)c1ccc(OCC(O)CN2CCOCC2)cc1` (configuration not stated) yielded a z-score of -0.0655.
The figure for `CC(C)OC(=O)c1ccc(N2C(=O)C3CC=CCC3C2=O)cc1` (configuration not stated) is 0.0622; for `CCCN1C2=NS(=O)(=O)CCN2c2ccccc21` it is 0.249; for `COC(=O)C1CCN(C(=O)CSc2ccccc2)CC1` it is -0.196.
Regarding `CC(C(=O)Nc1ccc([N+](=O)[O-])cc1)N1CCN(C/C=C/c2ccccc2)CC1` (configuration not stated), the z-score was -0.146.
As to `O=C(c1ccc(-c2ccccc2)cc1)N1CCN(c2ncccn2)CC1`, the z-score is 3.97 (active).
With `CCOC(=O)c1c(NS(=O)(=O)c2cccc(OC)c2)sc2c1CCC2`, the z-score is 16.9 (active).
The figure for `Cc1occc1C(=O)Nc1ccc2ccccc2c1` is 2.19; for `CCOC(=O)COc1ccc(S(=O)(=O)Nc2ccc(C)cc2)cc1` it is -0.352; for `O=C(COc1ccccc1)OCc1csc(Nc2ccccc2)n1` it is -0.693.
For the compound `Cc1cc(C)c2nc(NC(=O)c3ccc(OCC4CCCO4)cc3)sc2c1` (configuration not stated), the z-score is -0.201.
`COc1cc(OC)c(OC)cc1CN(C)C(c1ccccc1)c1nnnn1-c1ccccc1C` (configuration not stated) gave a z-score of 0.0196.
For `Cc1ccc(-n2c(-c3ccc(Br)cc3)c[n+]3c2CCc2ccc4cccnc4c2-3)cc1`, the z-score is 4.86 (active).
The figure for `COCc1cc(=O)[nH]c(Nc2nc(C)c3ccccc3n2)n1` is -0.43; for `Cc1ccsc1/C=N/n1c(C2CCCCC2)n[nH]c1=S` it is 0.383; for `NC(=O)C1CCN(CC(=O)Nc2cccc(C(=O)Nc3cccc(C(F)(F)F)c3)c2)CC1` it is -0.137.
The result for `CCCn1c(=N)n(CCOc2ccc(OC)cc2)c2ccccc21` reads 3.04 (active).
The result for `COc1ccc(CC(=O)NNC(=O)CSc2nnc(Cc3ccc(OC)cc3)n2-c2ccccc2)cc1` reads -0.277; that for `C/C(=N\NC(=O)c1ccccc1)c1ccc2c(c1)OCO2`, -0.195; that for `CCCn1c(=S)[nH]c2cc(C(=O)N3CCc4ccccc43)ccc2c1=O`, 1.07.
`CC(=O)c1ccc(NC2OC(C)C(O)C(O)C2O)cc1` (configuration not stated) came in with a z-score of 0.292.
The result for `Cc1ccc(/C=C2/CCc3c([nH]c4ccccc34)C2=O)cc1` reads 0.107.
The result for `O=C(C[n+]1cc(-c2ccccc2)n2c1CCC2)OCc1ccccc1` reads 5.17 (active); that for `CCCn1c(O)c(N=NC(=O)c2ccco2)c2ccccc21`, 3.17 (active); that for `CC(O)c1n(C)c(Cl)c[n+]1C` (configuration not stated), -0.00128.
The result for `CN(C)CCN1C(=O)c2oc3ccccc3c(=O)c2C1c1ccc(F)cc1` (configuration not stated) reads 1.86; that for `O=C(NCC1CCCO1)C(c1cccs1)N(C(=O)Cn1nnc(-c2cccs2)n1)C1CCCC1` (configuration not stated), -0.378; that for `Cc1nc(CS(=O)c2ccc(Cl)cc2)cc(NCc2ccc(Cl)cc2Cl)n1` (configuration not stated), 0.31.
Take `CCOC(=O)C1=C(C)NC(C)=C(C(=O)OCC)C1c1ccc(Br)o1`: the z-score came to -0.356.
With `Cc1ccc(C)c(Nc2nc3nonc3nc2N2CCOCC2)c1`, the z-score is 0.382.
The result for `O=c1c2ccccc2nc(-c2cccc(Cl)c2)n1O` reads 1.74.
For the compound `Cc1cc(Cl)c(S(=O)(=O)Nc2ccc(Cl)cn2)cc1OCC(N)=O`, the z-score stood at 0.203.
The compound `COc1ccc(NC(=O)C2CCCN(S(=O)(=O)c3cccs3)C2)cc1OC` (configuration not stated) came in with a z-score of -0.257.
As to `CC1CCCC(C)N1C(=O)CSc1nnc(COc2ccccc2)n1-c1ccccc1` (configuration not stated), the z-score was -0.853.
The compound `CCN(CC)S(=O)(=O)c1ccc2c(c1)nc(CCC(=O)Nc1cccc(C(F)(F)F)c1)n2CC` yielded a z-score of -0.277.
The result for `COc1cccc(C2C(C(N)=O)=C(C)Nc3nc(-c4cccc(Cl)c4)nn32)c1` (configuration not stated) reads -0.342.
The figure for `CC1CCN(S(=O)(=O)c2ccc(NC(=O)CN3CCN(C)CC3)cc2)CC1` is 0.193; for `CCc1cc(C(=O)NCCN(C)C)cs1` it is 0.168; for `S=C(Nc1ccc(Cl)cc1)c1sc(N2CCCCC2)nc1N1CCOCC1` it is -0.435.
The compound `COc1ncnc2c1sc1nc(-c3ccccc3)c3c(c12)CCCC3` returned a z-score of -0.0945.
The result for `O=C(c1cc2cc(Br)ccc2oc1=O)N1CCCC1` reads 0.0138; that for `C=CCN(Cc1cccc(OC)c1OC)S(=O)(=O)N(C)C`, -0.164.
The result for `CON(c1nc(N(C)C)nc(N(C)C)n1)S(=O)(=O)c1ccccc1Cl` reads -0.678.
The figure for `Nc1nc(CSC(=S)N2CCN(c3ccccc3)CC2)nc(Nc2ccccc2)n1` is 0.00399.
`CC(=O)Nc1ccc(Oc2cc(C#N)c(C#N)cc2N2CCOCC2)cc1` came in with a z-score of 0.123.
The result for `Cc1ccccc1-c1nc(CN2CCC(C(=O)NCCCN3CC(C)CC(C)C3)CC2)c(C)o1` (configuration not stated) reads 2.43; that for `COc1cccc(CNC(=O)Cn2cc3c(n2)CCCCC3)c1`, -0.00462.
In the case of `Cc1cc(N2CCCCC2)n2ncc(-c3ccccc3)c2n1`, the z-score is -0.231.
In turn, `CC(NC(=S)Nc1ccccc1OC(F)F)C(C)(C)C` (configuration not stated) gave a z-score of -0.263.
Take `C=C(C)CNC(=S)Nc1nc2c(cc1C(=O)OCC)CCCC2`: the z-score was 3.56 (active).
The result for `CCOC(=O)C1=C(C)N=c2s/c(=C/c3ccccc3)c(=O)n2C1c1ccc(OC)c(OC)c1` (configuration not stated) reads -0.183.
Compound `O=C(C(=O)N1CCCc2ccccc21)c1c[nH]c2ccccc12` registered a z-score of 0.104.
The figure for `COC(=O)C(NC(=O)COc1ccccc1)(Nc1nc2c(s1)CCCC2)C(F)(F)F` (configuration not stated) is 2.96; for `Cc1cc(NCCN2CCOCC2)n2nc(C)c(-c3ccc(Cl)cc3)c2n1` it is -0.362.
In turn, `Cc1ccc(S(=O)(=O)N2CCN(CCO)CC2)cc1-c1nnc2c3ccccc3c(C)nn12` returned a z-score of -0.156.
The figure for `O=C(Oc1ccc(Cl)c2cccnc12)c1cccc([N+](=O)[O-])c1` is 0.0891; for `COC(=O)C(C)Sc1nnc(Cc2cc(=O)[nH]c(=O)[nH]2)n1-c1ccc(OC)cc1` (configuration not stated) it is 0.194.
The figure for `COc1ccc(C(=O)Nc2ccc(Cl)c(Cl)c2)c(OC)n1` is -0.192; for `O=C1OC2(CCCCC2)OC(=O)C1=CNc1nc2ccccc2s1` it is 8.02 (active).
The figure for `O=C(C(=O)N1CCc2ccccc2C1)c1cn(CC(=O)N2CCCCC2)c2ccccc12` is -0.582; for `CCOC(=O)c1cnn2c(C)cc(-c3ccc(F)cc3)nc12` it is -0.151.
For the compound `O=C(Nc1ccc2c(c1)OCO2)N1CCN(c2ccccc2Cl)CC1`, the z-score was -0.291.
The result for `COc1ccc(CN(C)CC(=O)NC(=O)NCc2ccccc2)cc1OC` reads 5.52 (active).
Consider `CCN(CC)S(=O)(=O)c1ccc(C(=O)NCc2ccc3c(c2)cc(C)n3C)cc1`, for which the z-score is -0.388.
The result for `O=C1C=C(c2ccccc2)C(=O)N1Nc1ccccc1` reads 0.219.
The figure for `CCNc1ccc(S(=O)(=O)N(C)C)cc1NCC(=O)Nc1ccc(Br)cc1F` is -0.257.
The figure for `CCOC(=O)c1ccc(NC(=O)c2ccc(NC(=O)c3ccccc3)cc2)cc1` is -0.341.
The compound `COC(=O)c1sc(N)nc1C(C)(C)C` yielded a z-score of -0.167.
As for `O=C(NNC(=O)C1CC1c1ccccc1)Nc1cccc(Cl)c1` (configuration not stated), the z-score is -0.494.
The figure for `COCCn1c(C)cc(C(=O)COC(=O)c2cncc(Br)c2)c1C` is 0.145.
The compound `CCCCNC(=O)CSc1nc2ccccc2c(=O)n1Cc1ccc2c(c1)OCO2` displayed a z-score of 0.908.
The figure for `CC(C)c1ccc(OCC(=O)N(c2ccccn2)C2CCCCC2)cc1` is -0.397.
The result for `NC(=O)SCC(=O)Nc1ccc(Cl)cc1` reads 5.18 (active).
The compound `COc1ccc(-c2cc(C#N)nc(N3CCN(c4ccccc4)CC3)n2)cc1` came in with a z-score of -0.103.
The figure for `COc1ccc2nc(NC(=O)c3cccc(-c4cc5ccccc5oc4=O)c3)sc2c1` is 0.372.
Turning to `Nc1nnnn1/N=C/c1ccc(N2CCCCC2)c([N+](=O)[O-])c1`, the z-score is 1.18.
The result for `CCOc1ccc(-c2nnc(-c3cccnc3)o2)cc1OCC` reads 0.0661; that for `O=C(Nc1ccccc1)c1ccc(CSc2ccccn2)cc1`, -0.0973; that for `O=C(Nc1ccc(Cl)cc1)C1=Cc2cc(Cl)ccc2OC1`, -0.109.
The figure for `O=C1CN=C(Nc2cccc(C(F)(F)F)c2)N1C1CCCC1` is -2.95; for `COc1ccccc1NC(=O)CNS(=O)(=O)c1ccccc1` it is -0.239; for `Cc1cccc(NC(=S)c2nc3ccccc3s2)c1` it is 0.84.
On to `CC1CCN(c2ccccc2NC(=O)c2ccc(F)cc2)CC1`, for which the z-score is -0.52.
Compound `Cc1ccc(OCCn2c(=O)sc3ccccc32)cc1` came in with a z-score of -0.193.
The figure for `COCCn1c(CN2CCN(c3ccc(OC)cc3)CC2)nc2c1c(=O)n(C)c(=O)n2C` is -0.219.
The figure for `O=C(NCc1ccccn1)c1ccc(CNS(=O)(=O)c2ccc(F)cc2)cc1` is -0.111; for `O=C1NC(=S)SC1=C1CCCC1` it is 1.36; for `O=C1NC(=S)SC1=C1CCCCCC1` it is 17.1 (active).
The result for `O=C(/C=C/c1c(Cl)cccc1Cl)N1CCN(c2ncccn2)CC1` reads -0.303; that for `C=C(C)CSc1nnc(CCNC(=O)OC(C)(C)C)o1`, 2.19; that for `Cc1ccc(-n2c(-c3ccccc3)n[nH]c2=S)cc1`, 0.357.
For `O=C(NC(=S)Nc1ccc(N2CCOCC2)cc1)c1ccco1`, the z-score is 3.46 (active).
The compound `C=CCOn1c(=O)c(-c2ccc(OC)c(OC)c2)[n+]([O-])c2ccccc21` showed a z-score of -0.224.
Regarding `CSc1nnc(-c2cc(-c3ccc(C)cc3)nc3ccccc23)o1`, the z-score came out at -0.0721.
The figure for `CCOC(=O)C(NC(=O)CC)(Nc1nc2c(s1)CCCC2)C(F)(F)F` (configuration not stated) is -0.0129; for `CN(C)S(=O)(=O)c1cccc(NC(=S)Nc2ccc(Cl)cc2Cl)c1` it is 7.58 (active).
